Results as given in PubChem BioAssay AID504684 (Southern Research Specialized Biocontainment Screening …, 2011).
Results with a measured potency or affinity are listed apart. Unmarked numbers belong to inactive results. The rule behind the calls is not given here.

test: Vero cell cytotoxicity, cytotoxicity control for M. tuberculosis inhibitor project, purified and synthesized samples, set 3 (AID 504684); conditions: series mostly up to 100 µM; viability: at the top concentration

| SMILES | viability [%] |
| --- | --- |
| CC[N+](C)(CC)CCCCOc1ccc2c(c1)C(=O)c1cc(OCCCC[N+](C)(CC)CC)ccc1-2 | 87.1 |
| CCOC(=O)COn1c2c(c3c4no[n+]([O-])c4ccc31)CCCC2 | 93.2 |
| O=C(CSc1ccccn1)NC1CCCCC1 | 80.4 |
| CCOC(=O)CSc1nc(C)c(C)c(=O)[nH]1 | 100 |
| O=C(CSc1ncccn1)NC1CCCCC1 | 80.4 |
| Cc1[nH]c(=S)[nH]c(=O)c1C | 92.6 |
| COC(=O)C(C)Oc1ccc(-c2nccc(-c3ccccn3)n2)cc1 (stereo not drawn) | 82 |
| CCSc1nc(C)c(C)c(=O)[nH]1 | 101 |
| Cc1ccc(NC(=O)COC(=O)CCc2c[nH]c3ccccc23)cc1[N+](=O)[O-] | 79.8 |
| O=C(CSc1nc2ccccc2c(=O)[nH]1)NC1CCCCC1 | 94 |
| Cc1c[nH]c(=S)[nH]c1=O | 80.5 |
| Cc1cc(=O)[nH]c(=S)[nH]1 | 94.2 |
| COC(=O)C(C)Oc1ccc(Cc2ncc(C(F)(F)F)cc2Cl)cc1 (stereo not drawn) | 83.6 |
| CCOC1OC(=O)C(Cl)=C1Nc1ccccc1C (stereo not drawn) | 85 |
| O=C(CSc1nccc(=O)[nH]1)Nc1ccc(N2CCOCC2)cc1 | 103 |
| COc1cc(NC(=O)C/C(C)=N/NC(=O)c2ccccn2)c(OC)cc1Cl | 98.9 |
| O=C(CSc1nc(O)cc(=O)[nH]1)Nc1ccccc1 | 91.6 |
| Cc1cc(=O)[nH]c(SCC(=O)Nc2ccccc2)n1 | 87.8 |
| CCOC(=O)COc1ccc(/C=C2\NC(=S)N(CC)C2=O)cc1 | 86.3 |
| Cc1nc(SCC(N)=O)[nH]c(=O)c1C | 93.2 |
| Cc1nc(SCC(=O)NC2CCCCC2)[nH]c(=O)c1C | 84.1 |
| CC(=NCc1ccc2c(c1)OCO2)C1=C(O)c2ccccc2C1=O | 89.5 |
| COC(=O)C1CC(=O)N(c2ccc(OCc3ccccc3Cl)cc2)C1 (stereo not drawn) | 79.3 |
